# Reference: PubChem BioAssay (NCATS)
# Inconclusive results are not listed. Calls of active or inactive are those of the source. Unless noted, the rule behind the calls is not given here.
# Assays:
# [1] = qHTS profiling of the MIPE4 collection as inhibitors of Plasmodium falciparum (3D7) proliferation (AID 743344);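 note: scaled between DMSO vehicle wells and 0.29 µM artemisinin as full inhibition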; conditions: P. falciparum 3D7 in erythrocytes, SYBR Green DNA fluorescence, 72 h; at 28.5 µM unless noted
# In short: (§1)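 Erythrocytes infected with P. falciparum (0.3% parasitemia, 2.5% hematocrit) incubated with compounds 72 h at 37 C, 5% CO2. Lysis with saponin/Triton buffer containing SYBR Green I, overnight at room temperature in the dark; DNA fluorescence (485/535 nm) normalised to 0.29 uM artemisinin and DMSO.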
# [2] = qHTS profiling of the MIPE4 collection as inhibitors of Plasmodium falciparum (DD2) proliferation (AID 743345); conditions: P. falciparum Dd2 in erythrocytes, SYBR Green DNA, 72 h; at 28.5 µM unless noted
# In short: as §1
# [3] = qHTS profiling of the MIPE4 collection as inhibitors of Plasmodium falciparum (DD2) proliferation (Rep 2) (AID 743346); conditions: P. falciparum Dd2 in erythrocytes, SYBR Green DNA, 72 h; at 28.5 µM unless noted
# In short: as §1
# [4] = qHTS profiling of the MIPE4 collection as inhibitors of Plasmodium falciparum (HB3) proliferation (AID 743347);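 note: plate controls were DMSO vehicle wells for no effect and artemisinin wells for full effect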; conditions: P. falciparum HB3 in erythrocytes, SYBR Green DNA, 72 h; at 28.5 µM unless noted
# In short: as §1
# [5] = qHTS assay for measurement of the activity of small molecule inhibitors on Zika virus induced Caspase-3 activity in human iPSC derived neural progenitor cells (hNPCs) (AID 1224857; active = well fitted curve in the direction sought with a large enough effect; an effect the other way counts as inactive or inconclusive; note: % of control where 0% means no effect; nearly all actives have a fitted effect of over 65% in size); conditions: hNPCs ZIKV-induced caspase-3/7, Caspase-Glo luminescence, 6 h; series mostly up to 45.7 µM
# In short: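 Percent inhibition of virus-induced caspase-3/7 luminescence (Caspase-Glo), scaled between uninfected cells and Zika-infected cells. hNPCs received compound 1 hr before ZIKV at 2 FFU/cell, with 6 hours infection at 37 C.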
# [6] = High-throughput drug toxicity screening in the BPDCN cell line Cal-1 (AID 1224825); conditions: Cal-1 BPDCN cell viability, qHTS; at 45.8 µM (top of the series) unless noted
# In short: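 Exponentially growing Cal-1 cells, 500 per well in phenol red-free RPMI with 10% FBS, were exposed to compounds for 48 h at 37 °C, 5% CO2. Viability was read by CellTiter-Glo luminescence and normalised to DMSO (100%) and 9.2 uM bortezomib (0%).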
# [7] = qHTS profiling for inhibitors of Plasmodium falciparum (3D7) proliferation (AID 743322);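 note: infected erythrocytes exposed to compound for 72 h before lysis; 100% = DMSO vehicle wells and 0% = 0.29 µM artemisinin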; conditions: P. falciparum 3D7 proliferation; at 28.7 µM (top of the series)
# In short: as §1
# [8] = qHTS profiling for inhibitors of Plasmodium falciparum (DD2) proliferation (AID 743323); conditions: lower = more inhibition; at 28.7 µM (top of the series)
# In short: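 1536-well qHTS; infected RBCs 0.3% parasitemia/2.5% Hct final; cpd 72 h 37 C 5% CO2; lysis buffer + SYBR Green I, o/n RT dark; FI 485/535; norm. to 0.29 uM artemisinin and DMSO, plate-stack corrected.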
# [9] = qHTS Assay for Identifying Gametocytocidal Compounds (AID 743244; active = well fitted curve in the direction sought with a large enough effect; an effect the other way counts as inactive or inconclusive;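 note: % is set by controls: 0 for no effect and ±100 for the full control effect; actives lower the fluorescent signal which means gametocytes are killed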); conditions: P. falciparum 3D7 stage III-V gametocytes, alamarBlue, 72 h; max response: stronger effect = lower value
# In short: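 Viability read-out was resazurin reduction (alamarBlue, 24 h) measured at Ex 525/Em 598 nm. Beforehand, late-stage (III-V) 3D7 P. falciparum gametocytes at 20,000 cells/well were incubated with compound 72 h at 37C under 5% CO2.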
# [10] = qHTS profiling for inhibitors of Plasmodium falciparum (HB3) proliferation (AID 743324; active = well fitted curve in the direction sought with a large enough effect; an effect the other way counts as inactive or inconclusive;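 note: 100% = DMSO vehicle wells and 0% = artemisinin-treated control wells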); conditions: Plasmodium falciparum HB3 blood-stage proliferation; at 28.7 µM (top of the series)
# In short: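 P. falciparum HB3 grown in erythrocytes (0.3% parasitemia, 2.5% hematocrit final) with compound for 72 h at 37 C, 5% CO2. Parasite DNA detected by SYBR Green after saponin/triton lysis overnight; normalized to 0.29 uM artemisinin and DMSO.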
SMILES,"parasite growth, % of DMSO control [1]","parasite growth remaining, % of DMSO control (lower = more inhibition) [2]","parasite growth, % of control (lower = inhibition) [3]","growth, % of control [4]",Potency [5],viability (% of control) [6],remaining parasite growth % (stronger effect = lower value) [7],"activity, percent of control [8]",max response [9],"remaining proliferation (% of control), lower = more inhibition [10]"
Nc1cccc(-c2cc3c(Oc4cccc(O)c4)ncnc3[nH]2)c1,33.1%,86%,52.9%,43.2%,inactive,,,,,
OCCCNc1cc(-c2ccnc(Nc3cccc(Cl)c3)n2)ccn1,,10.1%,19.1%,6.21%,inactive,2.53%,,,,
CC1(O)CC(c2nc(-c3ccc4ccc(-c5ccccc5)nc4c3)c3c(N)nccn23)C1 (stereo not drawn),9.23%,19%,10.7%,5.32%,inactive,8.23%,0.533%,2.21%,,
O=C(O)c1ccc2cc(-c3ccc(O)c(C45CC6CC(CC(C6)C4)C5)c3)ccc2c1,,40%,25.3%,11.7%,inactive,7.6%,5.44%,10.6%,9.89% (inactive),-1.12%
CCc1cc2c(cc1N1CCC(N3CCOCC3)CC1)C(C)(C)c1[nH]c3cc(C#N)ccc3c1C2=O,12.5%,8.84%,33.7%,12.5%,inactive,76.4%,,,,
